The text below walks through data of PubChem BioAssay (NCATS).

Records with an inconclusive call do not appear. Entries that show only a call come without a potency. Activity calls are given as the source filed them. The call rests on the fitted dose curve; in most records, active means well fitted inhibition curve with a large enough effect; inconclusive means small, poorly fitted or top-dose-only effect; inactive means flat fitted curve, though single readings scatter.
Potency means the concentration at half of the fitted maximal effect.

The assay deals with CP203. The assay can be described thus: qHTS profiling for inhibitors of Plasmodium falciparum proliferation (AID 504749). Further: nearly all actives have a fitted effect of over 60% in size. The following applies: P. falciparum in erythrocytes, SYBR Green DNA, 72 h; series mostly up to 28.7 µM. An excerpt: NIH National Institute of Allergy and Infectious Diseases [NIAID] NIH Chemical Genomics Center [NCGC] MLPCN Grant: None Assay Provider: Xinzhuan Su, NIAID NCGC Assay Overview: Plasmodium falciparum is a virulent malarial parasite that kills 1-2 million people worldwide each year. Transmitted by mosquitoes, the sporozoite form of the parasite enters the blood stream to infect hepatocytes, where they become merozoites that infect red blood cells (erythrocytes). Within erythrocytes, merozoites begin a […] cycle of growth and division, after which the parasite is released to infect new red blood cells. Gametocytes, which form within erythrocytes as well, circulate in the bloodstream and are ingested by the mosquito, thereby completing the life cycle. To profile malarial isolates for differential chemical responses and to identify inhibitors of malarial growth, an assay that measures P. falciparum growth and replication within erythrocytes was employed. This assay uses a DNA binding fluorescent dye (SYBR Green) to detect parasite DNA following cell lysis. Because mature erythrocytes lack DNA, only Plasmodium-derived DNA is detected.
NCGC Assay Protocol Summary: The SYBR Green viability assay was adapted from a method described previously (Plouffe et al., 2008). For screening 3 ul culture medium was dispensed into 1536 well black clear bottom plates (Aurora Biotechnologies) using a Multidrop Combi (Thermo Fisher Scientific Inc.), 23 nL compounds in DMSO were added by a pin tool (Kalypsys), and 5 ul of erythrocytes infected with P. falciparum (0.3% parasitemia, 2.5% hematocrit final concentration) were added. The plates were incubated at 37 C in a humidified incubator in 5% CO2 for 72 h, and 2 ul lysis buffer (20 mM Tris HCl, 10 mM EDTA, 0.16% saponin, 1.6% triton X, 10X SYBR Green I supplied as 10,000X […] by Invitrogen) was added to each well. The plates were mixed for 25 sec with gentle shaking and incubated overnight at room temperature in the dark. The following morning, fluorescence intensity at 485(14) nm excitation and 535(25) nm emission wavelengths was measured on an EnVision (Perkin Elmer) plate reader. Plate reads were normalized relative to the control inhibitor (0.29 uM artemisinin) and vehicle (DMSO) wells present on each plate and then corrected by an algorithm using vehicle-only control plates at the beginning and end of the compound plate stack.
A general note: qHTS replaces the single test concentration by a dilution series.
Consider `O=C1C(CCC(O)c2ccc(F)cc2)C(c2ccc(O)cc2)N1c1ccc(F)cc1` (centres undefined), for which the Potency result is “inactive”.

Regarding `O=C(O)c1nc(=O)[nH]c(=O)[nH]1`, the Potency entry was “inactive”.

Turning to `COc1c(C)c2c(c(O)c1CC=C(C)CCC(=O)OCCN1CCOCC1)C(=O)OC2`, the Potency is 6.01 µM (active).

`CC(C)CN(C[C@@H](O)[C@H](Cc1ccccc1)NC(=O)O[C@H]1CO[C@H]2OCC[C@H]21)S(=O)(=O)c1ccc(N)cc1`: the Potency result was “inactive”.

In the case of `N#CC(c1ccc(Cl)cc1)c1c(Cl)cc(-n2ncc(=O)[nH]c2=O)cc1Cl` (centres undefined), the Potency entry is “inactive”.

With `N#Cc1c(N(CC(=O)O)CC(=O)O)sc(C(=O)O)c1CC(=O)O`, the Potency entry is “inactive”.

As to `COc1cc2c(cc1OC)CC(=O)N(CCCN(C)C[C@H]1Cc3cc(OC)c(OC)cc31)CC2`, the Potency entry was “inactive”.

For `CN1CC(=O)N2C(Cc3c([nH]c4ccccc34)[C@H]2c2ccc3c(c2)OCO3)C1=O` (some centres undefined), the Potency entry was “inactive”.

Regarding `Clc1ccc(COC(Cn2ccnc2)c2ccc(Cl)cc2Cl)c(Cl)c1` (centres undefined), the Potency is 5.1 µM (active).

Turning to `NS(=O)(=O)c1cc(Cl)c(Cl)c(S(N)(=O)=O)c1`, the Potency result is “inactive”.

For the compound `Cc1cc2nc3c(=O)[nH]c(=O)nc-3n(CC(O)C(O)C(O)CO)c2cc1C` (centres undefined), the Potency entry is “inactive”.

For `CS(=O)(=O)c1ccc(C2=C(c3ccccc3)C(=O)OC2)cc1`, the Potency entry is “inactive”.

As to `C=C1c2cccc(O)c2C(O)=C2C(=O)[C@@]3(O)C(O)=C(C(N)=O)C(=O)[C@@H](N(C)C)[C@@H]3[C@@H](O)[C@H]12`, the Potency result was “inactive”.

For the compound `COc1ccnc(CS(=O)c2nc3ccc(OC(F)F)cc3[nH]2)c1OC` (centres undefined), the Potency result was “inactive”.
